PubChem BioAssay AID686979 (National Center for Advancing Translational Sciences (NCATS), 2013)
The whole screen tested about 420,000 compounds, of which about 50,000 (12%) were called active. Another 26% or so got no clear call; they are omitted. Calls follow the shape of the dose curve; as a rule, active = well fitted inhibition curve with a large enough effect; inconclusive = small, poorly fitted or top-dose-only effect; inactive = flat fitted curve, though single readings scatter. Many of the other results were omitted from the sample, so actives are more common in it than they were.

assay: qHTS for Inhibitors of human tyrosyl-DNA phosphodiesterase 1 (TDP1): qHTS in cells in presence of CPT; conditions: chicken DT40 Tdp1-/-;hTDP1 cells + 20 nM CPT, ATP luminescence, 48 h; series mostly up to 46.2 µM; activity change, negative = growth inhibition: at the top concentration; also: nearly all actives have a fitted effect of over 55% in size
In short: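 Chicken DT40 Tdp1-/- cells stably complemented with human TDP1 were seeded at 400 cells/well in medium containing 20 nM camptothecin, exposed to pin-transferred compounds, and grown at 37 °C for at least 48 hr. Viability was read as ATP luminescence.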
% is scaled to controls: 0 for no effect and ±100 for the full control effect; potency is read from the fitted curve at half-maximal effect.

Row | Compound | activity change, negative = growth inhibition | Potency
1 | COc1cc2cc(C(=O)N/N=C/c3cccc(OC)c3OC)[nH]c2cc1OC | -7.05% (inactive) | –
2 | O=C(NCCc1ccc(C(F)(F)F)cc1)c1ccc2c(c1)OCO2 | -5.4% (inactive) | –
3 | Cc1ccc(CN2C(=O)SC(Nc3ccccc3)C2=O)cc1 (stereo not drawn) | -16.3% (inactive) | –
4 | CCOC(=O)NN1C(=O)c2ccccc2NC1c1cccc(O)c1 (stereo not drawn) | 7.21% (inactive) | –
5 | CCCCn1c(N)c(N(CCC(C)C)C(=O)COC(=O)c2ccc(CC)cc2)c(=O)[nH]c1=O | -20.8% (inactive) | –
6 | Cc1ccccc1N1CCN(C2CCCN(C(=O)c3ocnc3C)C2)CC1 (stereo not drawn) | -9.73% (inactive) | –
7 | O=C(CSc1nnc2ccccn12)c1ccccc1 | -8.77% (inactive) | –
8 | COC(=O)c1sc(N)c(C(=O)OC)c1COC(=O)CNS(=O)(=O)c1ccc(C)cc1 | – | inactive
9 | CCc1nc2ccc(C(=O)N3CCN(S(=O)(=O)CC)CC3)cn2c1N(C=O)CCC(C)C | -12.8% (inactive) | –
10 | Cc1ccc(NC(=O)Nc2sc3nc4n(c(=O)c3c2C)CCC(C)CC4)c(Cl)c1 (stereo not drawn) | – | 11.6 µM (active)
11 | CCCCNC(=O)c1nc(C2CCN(S(=O)(=O)c3ccc(F)c(F)c3)CC2)oc1-c1cccc(C(F)(F)F)c1 | 1.62% (inactive) | –
12 | O=C(CSc1cn(CC(=O)N2CCOCC2)c2ccccc12)Nc1ccccc1 | -7.68% (inactive) | –
13 | Cc1ccccc1OCC(=O)Nc1ccc(S(=O)(=O)N2CCOCC2)cc1 | -15.5% (inactive) | –
14 | Cc1c(C(=O)NCc2ccccc2)cnn1-c1ccccc1 | -16.4% (inactive) | –
15 | COc1cc(OC)cc(C(=O)Nc2nnc(SCC(=O)NCC3CCCO3)s2)c1 (stereo not drawn) | -19.8% (inactive) | –
16 | Cc1ccc(C(NC(=O)C2CCN(CCOc3ccc(Cl)cc3Cl)CC2)c2ccccn2)cc1 (stereo not drawn) | – | 25.9 µM (active)
17 | Oc1ccc(N=Nc2nccs2)c(O)c1 | – | 10.3 µM (active)
18 | Cc1cn([C@H]2C[C@H](O)[C@@H](CNC(=O)[C@H](N)Cc3cccnc3)O2)c(=O)[nH]c1=O | 9.28% (inactive) | –
19 | COc1cccc(CNC(=O)CCC2CCCN(C(=O)c3cc(C)[nH]n3)C2)c1 (stereo not drawn) | -15.1% (inactive) | –
20 | O=C(c1ccc(F)c(S(=O)(=O)N2CCOCC2)c1)N(CCc1ccccc1)Cc1ccccc1 | – | 14.6 µM (active)
21 | Cc1cccc(-c2noc(-c3ccc(F)cc3)n2)c1 | 11% (inactive) | –
22 | Cc1ccc(S(=O)(=O)N(Cc2ccccc2)c2ccccn2)cc1[N+](=O)[O-] | 6.32% (inactive) | –
23 | c1n[nH]c(NCc2ccc3c(c2)OCO3)n1 | -0.691% (inactive) | –
24 | COCc1cc(=O)n2[nH]c(C)c(-c3ccccc3)c2n1 | -2.85% (inactive) | –

Row | Compound | activity change, negative = growth inhibition | Potency
25 | O=[N+]([O-])c1ccccc1/C=C/CN1CCCC(CO)C1 (stereo not drawn) | -0.367% (inactive) | –
26 | COC(C[C@@H](O)C[C@H](O)[C@H](C)OCc1ccccc1)OC | -2.51% (inactive) | –
27 | Nc1ncnc2nnsc12 | -10.5% (inactive) | –
28 | CC1(C)CCSC(/C=C/c2ccccc2)=N1 | – | 4.61 µM (active)
29 | COC(=O)C(CC(=O)Nc1cc(C)ccc1C)Nc1ccccc1OC (stereo not drawn) | -10.3% (inactive) | –
30 | CCOC(=O)C(C)N(c1ccccc1Cl)S(C)(=O)=O (stereo not drawn) | -0.811% (inactive) | –
31 | COc1ccc(CCNc2nc(C)cc(C)n2)cc1OC | 1.65% (inactive) | –
32 | O=C(NC1CCCC1)c1ccc(Br)s1 | – | inactive
33 | Cc1oc(-c2ccccc2Cl)[n+]([O-])c1C | – | 14.6 µM (active)
34 | Cc1ccc(N(CCC(=O)O)S(=O)(=O)c2cccc(C(F)(F)F)c2)cc1 | 0.774% (inactive) | –
35 | Cc1ccnc(NC(=O)c2ccoc2C)c1 | -5.15% (inactive) | –
36 | COc1ccccc1NC(=O)c1oc2ccccc2c1NC(=O)C(C)C | – | 10.3 µM (active)
37 | O=C(Nc1ccc(Br)cn1)c1ccc([N+](=O)[O-])o1 | – | 2.06 µM (active)
38 | COc1cccc(-n2c(SCC(=O)c3c[nH]c4ccccc34)nc3ccccc3c2=O)c1 | – | 20.6 µM (active)
39 | COC(=O)COc1ccc2oc(=O)cc(C)c2c1 | 11.2% (inactive) | –
40 | CCOc1ccc(S(=O)(=O)NCCC(=O)NCC2CCCO2)cc1 (stereo not drawn) | 4.72% (inactive) | –
41 | Cc1ccc2c(c1)C1CN(C)CCC1N2S(=O)(=O)c1cccc(F)c1 (stereo not drawn) | -24.4% (inactive) | –
42 | OC(c1ccc(Cl)c(F)c1)c1ncc(-c2ccccc2Cl)[nH]1 (stereo not drawn) | -20.4% (inactive) | –
43 | O=C(Nc1nncs1)c1cccc(S(=O)(=O)N2CCCCC2)c1 | -15.7% (inactive) | –
44 | COCCNC(=O)c1ccc(-n2c(SCc3cccnc3)nc3ccccc3c2=O)cc1 | 2.47% (inactive) | –
45 | COc1cc(/C(=C/c2ccccc2)c2ccccc2)c2c(c1)oc1ccccc12 | – | inactive
46 | CC(C)CCN1C(=O)c2ccc(C(=O)Nc3cccc(S(N)(=O)=O)c3)cc2C1=O | -22% (inactive) | –
47 | O=C(N/N=C/c1c[nH]c2ccccc12)c1cc2ccccc2o1 | – | 14.6 µM (active)
48 | COc1ccccc1C(=O)N/C(=C/c1ccc2c(c1)OCO2)C(=O)Nc1cccc(C(=O)O)c1 | -15.3% (inactive) | –
